Assay results published in PubChem BioAssay AID588850 (Sanford-Burnham Center for Chemical Genomics, 2011).
Hit rate of the full screen: of about 360,000 compounds, about 3,100 (0.86%) were called active.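 How the source made its calls: active means at least 50% inhibition at 5 µM, scaled per plate between neutral and stimulator controls; inactive means the rest.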 For the sample, actives were picked, then their nearest neighbours and some compounds at random.

assay: NF-kB reporter blockers in CF airway cells – cell-based, GFP fluorescence, uHTS, primary screen (AID 588850); details: KKLEB NF-kB-GFP reporter, PAF-induced, GFP fluorescence overnight; at 5 µM; active compounds read high;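 further: PAF is a Pseudomonas aeruginosa culture filtrate used as stimulus; plate controls were PAF-stimulated DMSO wells for no effect and unstimulated DMSO wells for full effect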

Question: Which inhibition does the source give for `CCSc1nsc(NC(=O)Nc2cccc(C(C)=O)c2)n1` here?
Answer: Its inhibition is 86.3% (active).

Question: With `COCOCCn1cc(CN2CCS(=O)(=O)N(Cc3ccc(-c4cccc(N(C)C)c4)cc3)C(CC(C)C)C2=O)nn1` (stereo not given) as the molecule, how does the inhibition read?
Answer: Its inhibition is 6.3% (inactive).

Question: For `O=C(NCCCN1CCN(c2ccccc2F)CC1)C1CCC(=O)N1C1CCCCC1` (stereo not given), which inhibition is on record?
Answer: The inhibition was -1.2% (inactive).

Question: With `C#CCN(C[C@H]1[C@H](OC(=O)NC2CCCC2)[C@H](OC(=O)NC2CCCC2)C[C@H]2C(=O)N(c3ccccc3)C(=O)[C@@H]12)S(=O)(=O)c1ccc(C)cc1` as the molecule, how does the inhibition read?
Answer: The inhibition was 15.8% (inactive).

Question: Which inhibition does the source give for `NC1=NOC(=O)C1C1CCCCC1` (stereo not given) here?
Answer: The inhibition was 25.2% (inactive).

Question: With `C=CC(=O)Nc1ccc(Nc2ccnc(Nc3ccc(N4CCN(C)CC4)cc3)n2)cc1` as the molecule, how does the inhibition read?
Answer: The inhibition was 55.6% (active).

Question: With `COc1ccccc1C(=O)Nc1ccc(Nc2ccccc2)cc1` as the molecule, how does the inhibition read?
Answer: Its inhibition is 6.4% (inactive).

Question: For `O=C(NC(Nc1nc2ccc([N+](=O)[O-])cc2s1)(C(F)(F)F)C(F)(F)F)c1ccccc1`, which inhibition is on record?
Answer: Its inhibition is 74.8% (active).

Question: For `C=CCc1cc(S(=O)(=O)c2ccc(O)c(CC=C)c2)ccc1O`, which inhibition is on record?
Answer: The inhibition was 60.6% (active).

Question: For `COc1ccc(C(C(=O)NC2CCCCC2)N(C(=O)CCl)c2ccccc2Cl)cc1` (stereo not given), which inhibition is on record?
Answer: The inhibition was -13.3% (inactive).

Question: With `O=C(CN1CCOCC1)N1CCCc2c1c(=O)oc1ccc(OCc3ccccc3)cc21` as the molecule, how does the inhibition read?
Answer: The inhibition was -14.3% (inactive).

Question: With `COc1ccc(Cl)cc1NS(=O)(=O)c1cccc(C(=O)NCC2CCCO2)c1` (stereo not given) as the molecule, how does the inhibition read?
Answer: The inhibition was -16.2% (inactive).

Question: With `CC(=O)c1ccccc1NC(=O)COC(=O)C1COc2ccccc2O1` (stereo not given) as the molecule, how does the inhibition read?
Answer: The inhibition was -8.8% (inactive).

Question: With `COC(=O)C1=C(C)NC(=O)/C1=C/c1ccc(CNS(=O)(=O)c2ccc(C)cc2)o1` as the molecule, how does the inhibition read?
Answer: Its inhibition is -6.4% (inactive).

Question: For `COc1ccc(N(C(=O)c2snc(C(N)=O)c2N)C(C(=O)NC2CCCC2)c2ccco2)cc1OC` (stereo not given), which inhibition is on record?
Answer: Its inhibition is 6.4% (inactive).

Question: For `CC(=O)NC(c1ccccc1)c1nc(-c2ccccc2C)cs1` (stereo not given), which inhibition is on record?
Answer: Its inhibition is -32.5% (inactive).

Question: With `C[C@H]1Cn2cnc(C(=O)N[C@H](C)c3ccccc3)c2C(=O)N1` as the molecule, how does the inhibition read?
Answer: The inhibition was -3.8% (inactive).

Question: With `COc1ccc(N(C)C(=O)CCS(=O)(=O)c2cccc3nsnc23)cc1` as the molecule, how does the inhibition read?
Answer: Its inhibition is -4% (inactive).

Question: For `O=C(OC12CC3CC(CC(C3)C1)C2)c1ccc(NCc2cc(O)ccc2O)cc1`, which inhibition is on record?
Answer: Its inhibition is 60.3% (active).

Question: With `CCCN(c1ccc(C(C)C)cc1)S(=O)(=O)c1c(C)[nH]c(=O)[nH]c1=O` as the molecule, how does the inhibition read?
Answer: The inhibition was -4.9% (inactive).

Question: Which inhibition does the source give for `COc1cc(OC)cc(C(=O)N[C@H](C(=O)OCC(=O)NC(C)c2ccccc2)C(C)C)c1` (stereo not given in full) here?
Answer: The inhibition was 21.2% (inactive).

Question: With `COC(=O)[C@@H]1C[C@H]2CC[C@H](O)C[C@H]2N1Cc1ccc(N2CCN(C)CC2)cc1` as the molecule, how does the inhibition read?
Answer: The inhibition was 0.1% (inactive).

Question: With `CCN(C(=O)CSc1nnnn1-c1ccccc1OC)C1CCS(=O)(=O)C1` (stereo not given) as the molecule, how does the inhibition read?
Answer: Its inhibition is 6% (inactive).

Question: For `Cc1ccc(S(=O)(=O)CCC(=O)OCC(=O)N(C)Cc2ccccc2)cc1`, which inhibition is on record?
Answer: Its inhibition is 7.6% (inactive).

Question: For `Cc1cn(C2CC(O)C(CO)O2)c(=O)n(CCCc2ccccc2)c1=O` (stereo not given), which inhibition is on record?
Answer: Its inhibition is 1.7% (inactive).

Question: Which inhibition does the source give for `Nc1ncnc2c1ncn2[C@@H]1O[C@H](C(=O)N2CCSC2)[C@@H](O)[C@H]1O` here?
Answer: The inhibition was 4.9% (inactive).

Question: With `COc1ccccc1-c1nnc2n1N=C(c1ccc(OC(F)F)c(OCC3CC3)c1)CS2` as the molecule, how does the inhibition read?
Answer: Its inhibition is 49.1% (inactive).

Question: With `COC(=O)c1ccc(NC(=O)CSc2nncn2-c2cccnc2)cc1` as the molecule, how does the inhibition read?
Answer: The inhibition was -0.4% (inactive).

Question: With `COCCNC(=O)c1ccc2c(c1)ncn2-c1ccc(C)c(Cl)c1` as the molecule, how does the inhibition read?
Answer: Its inhibition is -3.6% (inactive).

Question: For `COc1cccc(C(O)c2nc(-c3ccc(C)c(C)c3)cs2)c1` (stereo not given), which inhibition is on record?
Answer: The inhibition was 17.1% (inactive).

Question: For `O=C(NNC(=O)c1ccc(-n2cncn2)c([N+](=O)[O-])c1)c1ccccc1`, which inhibition is on record?
Answer: Its inhibition is 14.4% (inactive).

Question: For `COc1ccccc1CN(C)c1nnnn1-c1ccccc1`, which inhibition is on record?
Answer: The inhibition was -3.9% (inactive).

Question: With `CC(=O)Oc1c(C(=O)c2nnc(C)o2)c(=O)n(Cc2ccccc2)c2ccccc12` as the molecule, how does the inhibition read?
Answer: Its inhibition is 50.9% (active).

Question: For `CN1OC[C@@H]2CN(C(=O)c3ccc(-c4ccccc4)cc3)[C@H](c3ccc(-c4cccc(F)c4)cc3)C[C@@H]21`, which inhibition is on record?
Answer: Its inhibition is -13% (inactive).

Question: Which inhibition does the source give for `CC(=O)c1cccc(-c2ccc(CN3C(CC(C)C)C(=O)N(Cc4cn(CC5CCCCC5)nn4)CCS3(=O)=O)cc2)c1` (stereo not given) here?
Answer: Its inhibition is 13.4% (inactive).

Question: With `CCOC(=O)C1=CCC2C(=O)N(Cc3ccccc3)C(=O)C12` (stereo not given) as the molecule, how does the inhibition read?
Answer: The inhibition was -1.4% (inactive).

Question: For `CC1CN(c2cc(=O)n(-c3cccc(Br)c3)c(=O)[nH]2)CC(C)O1` (stereo not given), which inhibition is on record?
Answer: The inhibition was -24.9% (inactive).

Question: For `COc1cc(OC)c(C(=O)NNC(=O)c2ccc(NS(=O)(=O)c3cccs3)cc2)cc1OC`, which inhibition is on record?
Answer: The inhibition was 0.1% (inactive).

Question: With `COc1cc(C(C(=O)NC2CCCC2)N(Cc2ccccc2)C(=O)c2snc(C(N)=O)c2N)ccc1O` (stereo not given) as the molecule, how does the inhibition read?
Answer: The inhibition was -3.3% (inactive).

Question: For `COc1cccc(OC)c1C(=O)Nc1ccc(Cc2ccncc2)cc1`, which inhibition is on record?
Answer: The inhibition was -1.5% (inactive).

Question: With `S=c1[nH]nc2c3c4c(sc3ncn12)CCCC4` as the molecule, how does the inhibition read?
Answer: The inhibition was -4% (inactive).

Question: With `CC1(C)CCSC(/C=C/c2ccccc2)=N1` as the molecule, how does the inhibition read?
Answer: The inhibition was 55.9% (active).

Question: For `CCOC(=O)c1c(C)oc2cc(Sc3ccccc3)c(O)c(O)c12`, which inhibition is on record?
Answer: The inhibition was 6.5% (inactive).

Question: With `O=c1c2cc(Br)ccc2nc(-c2cccc(Cl)c2)n1O` as the molecule, how does the inhibition read?
Answer: Its inhibition is -1.4% (inactive).

Question: With `CCn1ncc(Br)c1C(=O)Nc1cc(C)ccc1F` as the molecule, how does the inhibition read?
Answer: The inhibition was 4.3% (inactive).

Question: With `Cc1cn([C@H]2C[C@H](O)[C@@H](CNC(=O)[C@H](N)Cc3cccnc3)O2)c(=O)[nH]c1=O` as the molecule, how does the inhibition read?
Answer: The inhibition was -3.6% (inactive).

Question: Which inhibition does the source give for `O=C(Cc1ccc(Cl)c(Cl)c1)Nc1ccc(SC(F)F)cc1` here?
Answer: The inhibition was 60.8% (active).

Question: With `Cc1cccc(NC(=O)CCN2CC(C)CC(C)C2)c1` (stereo not given) as the molecule, how does the inhibition read?
Answer: Its inhibition is 1.5% (inactive).

Question: For `O=C(O)c1ccccc1NC(=O)c1ccccc1-c1ccccc1C(=O)O`, which inhibition is on record?
Answer: The inhibition was 11.9% (inactive).

Question: For `Cc1cc(NCc2cccnc2)no1`, which inhibition is on record?
Answer: Its inhibition is -9.7% (inactive).

Question: Which inhibition does the source give for `Cc1cccc(CS(=O)(=O)c2ncc(Cl)c(C(=O)Nc3ccc(F)cc3)n2)c1` here?
Answer: Its inhibition is 81.7% (active).

Question: Which inhibition does the source give for `COc1ccc(CN(C)C(=O)c2cc(-c3ccc(C)cc3C)nc3ccccc23)c(OC)c1OC` here?
Answer: The inhibition was 67.1% (active).

Question: With `N#CC1(Nc2ccc(-c3ccc(Cl)cc3)cc2)CCCC1` as the molecule, how does the inhibition read?
Answer: Its inhibition is -34.4% (inactive).

Question: Which inhibition does the source give for `CCN(CC)CCn1c(/N=C/c2cc(Br)ccc2O)nc2ccccc21` here?
Answer: Its inhibition is 2.3% (inactive).

Question: With `Cc1ccc(S(=O)(=O)NNC(=O)/C=C/c2cccc(F)c2)cc1` as the molecule, how does the inhibition read?
Answer: The inhibition was -21.5% (inactive).

Question: For `Cc1cc(NS(=O)(=O)c2ccccc2)no1`, which inhibition is on record?
Answer: The inhibition was -1.3% (inactive).

Question: Which inhibition does the source give for `CCOC(=O)CSc1nnc(CNC(=O)Cc2ccccc2)n1-c1ccccc1OC` here?
Answer: The inhibition was 1.5% (inactive).

Question: With `COC(=O)c1scc(C)c1NC(=O)CSc1ccc(Cl)cc1` as the molecule, how does the inhibition read?
Answer: Its inhibition is -3.3% (inactive).

Question: Which inhibition does the source give for `COc1ccc(-c2cc(C(F)(F)F)nc(S(C)(=O)=O)n2)cc1OC` here?
Answer: The inhibition was 90.7% (active).

Question: For `Clc1ccc2c(c1)C1=C(C(c3ccncc3)O2)C(c2ccc(Br)cc2)n2ncnc2N1` (stereo not given), which inhibition is on record?
Answer: The inhibition was 52.7% (active).
